Reference: PubChem BioAssay
Activity calls are given as the source filed them. Unless noted, no rule for the calls is given here.

Assays:
[1] = compound effects on lung adenocarcinoma cell viability – A549, calcein-AM fluorescence, 48 h, basal, profiling panel (AID 1162); details: higher = more signal; also: test concentration not given here
[2] = compound effects on differentiated 3T3-L1 adipocyte viability – cell-based, 3T3-L1 adipocytes, calcein-AM fluorescence, 48 h, basal, profiling panel (AID 1163); details: 3T3-L1 adipocytes viability, higher = more signal; also: test concentration not given here
[3] = compound effects on hepatocellular carcinoma cell viability – HepG2, calcein-AM fluorescence, 48 h, basal, profiling panel (AID 1164); details: higher = more signal; also: test concentration not given here
[4] = compound effects on multiple myeloma cell viability – MM1S, calcein-AM fluorescence, 48 h, basal, profiling panel (AID 1165); details: higher = more signal;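 also: viability of MM1S multiple myeloma cells under basal unstimulated conditions; test concentration not given here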
[5] = calcein-AM signal in unstimulated myeloma cells – cell-based, calcein-AM fluorescence, 48 h, PK04 Diversity Set, profiling panel (AID 1166); details: RPMI8226 myeloma viability, higher = more signal;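 also: cells grown under basal conditions without added stimulus; test concentration not given here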
[6] = JC-1 mitochondrial signal, unstimulated HepG2 cells – cell-based, JC-1 fluorescence, 24 h, 100 nL compound, profiling panel (AID 1167); details: HepG2 mitochondrial potential, higher = more signal; also: test concentration not given here
[7] = JC-1 mitochondrial signal, unstimulated adipocytes – cell-based, JC-1 fluorescence, 3T3-L1 adipocytes, 24 h, 100 nL compound, profiling panel (AID 1168); details: JC-1 mitochondrial fluorescence, higher = more signal, called active from +8 up or from −8 down; also: test concentration not given here
[8] = JC-1 mitochondrial signal, unstimulated myeloma cells – cell-based, JC-1 fluorescence, RPMI8226, 24 h, 100 nL compound, profiling panel (AID 1169); details: JC-1 mitochondrial potential fluorescence, higher = more signal; also: test concentration not given here
[9] = JC-1 mitochondrial signal, unstimulated MM1S myeloma – cell-based, JC-1 fluorescence, 24 h, 100 nL compound, profiling panel (AID 1170); details: MM1S mitochondrial potential, higher = more signal; also: test concentration not given here
[10] = resazurin metabolic signal in A549 cells – cell-based, resazurin fluorescence, 24 h, PK04 Diversity Set, profiling panel (AID 1171); details: A549 viability, higher = more signal, called active from +8 up or from −8 down; also: test concentration not given here
[11] = resazurin metabolic signal in HepG2 cells – cell-based, resazurin fluorescence, 24 h, PK04 Diversity Set, profiling panel (AID 1172); details: HepG2 viability, higher = more signal; also: test concentration not given here
[12] = budding yeast growth changes without added modifier – OD600, strain BY4716, 24 h, basal condition, primary screen (AID 1173); details: S. cerevisiae BY4716 growth, OD600, 24 h; higher = more signal, called active from +8 up or from −8 down
[13] = viability profiling in MM1S myeloma cells – cell-based, resazurin fluorescence, basal, 24 h, PK04 Diversity Set, profiling panel (AID 1174); details: higher = more signal, called active from +8 up or from −8 down; also: test concentration not given here
[14] = target: Dihydroorotate dehydrogenase (quinone), mitochondrial (Plasmodium falciparum (isolate 3D7)) (UniProt Q08210); assay: inhibition of P. falciparum DHODH – biochemical, C-terminal His tag, absorbance 600 nm, primary screen (AID 1175); details: PfDHODH enzyme, DCIP absorbance 600 nm; higher = more signal, called active from +8 up or from −8 down;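 also: recombinant parasite enzyme with a five histidine tag at its C terminus; test concentration not given here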
[15] = inhibition of PAO1 biofilm formation – strain PAO1, LB-PBS medium, absorbance 600 nm, primary screen (AID 1176); also: test concentration not given here; details: P. aeruginosa PAO1 growth/biofilm, A600, 12 h; higher = more signal
[16] = growth modulation of vineyard yeast isolate – strain RM11-1a, OD600, basal, 24 h, primary screen (AID 1177);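 also: cultures grown under basal conditions with no added stressor; test concentration not given here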; details: S. cerevisiae RM11-1a growth, OD600, 24 h; higher = more signal, called active from +8 up or from −8 down
[17] = growth of efflux-deficient E. coli DRC39 – strain DRC39, OD650, 24 h, E. coli filamentation inducers, primary screen (AID 1178);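 also: growth measured as culture turbidity by optical density at 650 nm; test concentration not given here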; details: E. coli DRC39 acrAB, higher = more signal, called active from +8 up or from −8 down
[18] = growth of efflux-deficient E. coli DRC39 – strain DRC39, OD650, 48 h, E. coli filamentation inducers, primary screen (AID 1179);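 also: screen aims at cell division blockers that make cells filament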; details: E. coli DRC39 delta-acrAB growth, higher = more signal, called active from +8 up or from −8 down
[19] = viability profiling in RPMI8226 myeloma cells – cell-based, resazurin fluorescence, basal, 24 h, PK04 Diversity Set, profiling panel (AID 1180); details: higher = more signal;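 also: RPMI8826 multiple myeloma cell line at 5000 cells per well; test concentration not given here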
[20] = target: E3 ubiquitin-protein ligase XIAP (Homo sapiens) (UniProt P98170); assay: small molecules binding XIAP protein – biophysical, small-molecule microarray, fluorescence 635 nm, primary screen (AID 1181); details: higher = more signal;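 also: score merges 667 nm emission and signal to noise over triplicate slides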
Sequence of E3 ubiquitin-protein ligase XIAP (Homo sapiens) (P98170 whole entry, looked up): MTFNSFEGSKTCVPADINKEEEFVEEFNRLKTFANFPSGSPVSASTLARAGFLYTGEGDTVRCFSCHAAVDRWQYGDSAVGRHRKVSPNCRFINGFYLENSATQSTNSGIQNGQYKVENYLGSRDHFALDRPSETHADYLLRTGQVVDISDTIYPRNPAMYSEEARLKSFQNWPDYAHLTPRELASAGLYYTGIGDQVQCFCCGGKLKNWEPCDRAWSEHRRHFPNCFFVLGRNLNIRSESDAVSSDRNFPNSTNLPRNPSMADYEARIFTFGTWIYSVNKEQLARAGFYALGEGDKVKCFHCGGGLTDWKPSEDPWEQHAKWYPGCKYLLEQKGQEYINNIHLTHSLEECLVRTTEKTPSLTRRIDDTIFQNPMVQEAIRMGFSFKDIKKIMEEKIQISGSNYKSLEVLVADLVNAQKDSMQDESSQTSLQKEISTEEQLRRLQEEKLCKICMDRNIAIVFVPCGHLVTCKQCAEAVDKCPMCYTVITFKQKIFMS

Sequence of Dihydroorotate dehydrogenase (quinone), mitochondrial (Plasmodium falciparum (isolate 3D7)) (Q08210 whole entry, looked up): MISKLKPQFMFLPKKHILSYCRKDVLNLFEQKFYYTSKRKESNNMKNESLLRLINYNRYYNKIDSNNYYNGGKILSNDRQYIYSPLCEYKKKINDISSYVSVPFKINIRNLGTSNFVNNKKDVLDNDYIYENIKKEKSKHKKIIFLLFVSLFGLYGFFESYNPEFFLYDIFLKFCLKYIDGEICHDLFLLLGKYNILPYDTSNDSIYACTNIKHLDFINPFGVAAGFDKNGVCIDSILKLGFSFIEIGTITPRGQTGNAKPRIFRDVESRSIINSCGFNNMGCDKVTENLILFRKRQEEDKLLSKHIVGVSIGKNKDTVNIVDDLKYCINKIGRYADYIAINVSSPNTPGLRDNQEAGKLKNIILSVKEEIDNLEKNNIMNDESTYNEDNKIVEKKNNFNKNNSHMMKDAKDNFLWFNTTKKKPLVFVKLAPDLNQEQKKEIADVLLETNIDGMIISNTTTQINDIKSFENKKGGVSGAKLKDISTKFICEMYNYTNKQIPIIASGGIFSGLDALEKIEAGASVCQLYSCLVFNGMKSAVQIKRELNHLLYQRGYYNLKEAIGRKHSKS

Compound	z-score [1]	z-score [2]	z-score [3]	z-score [4]	z-score [5]	z-score [6]	z-score [7]	z-score [8]	z-score [9]	z-score [10]	z-score [11]	z-score [12]	z-score [13]	composite z-score [14]	z-score [15]	z-score [16]	z-score [17]	z-score [18]	z-score [19]	composite z-score [20]
CC(C)C(O)C1C=CC2C(=O)N(c3ccccc3)C(=O)C2N1Nc1ccccc1 (stereo not given)	-1.17	-0.68	-0.917	-0.528	-1.03	-1.6	-0.855 (inactive)	0.0949	-1.35	0.184 (inactive)	-0.196	-2.05 (inactive)	-0.302 (inactive)	-0.85 (inactive)	0.835 (inactive)	0.334 (inactive)	0.562 (inactive)	0.376 (inactive)	-0.825	0.123
CN(C)c1ccc(C(O)C2C=CC3C(=O)NC(=O)C3N2Nc2ccccn2)cc1 (stereo not given)	-0.8	-0.358	-0.331	-0.286	-0.333	-1.21	-0.339 (inactive)	-0.492	0.468	-0.348 (inactive)	-0.8	1.03 (inactive)	-1.21 (inactive)	0.957 (inactive)	0.503 (inactive)	0.489 (inactive)	-0.738 (inactive)	0.0674 (inactive)	-1.79	0.0726
CCCNC(=O)[C@@H]1c2ccccc2C(=O)N(Cc2ccc(OC(F)(F)F)cc2)[C@H]1c1ccc(CO)cc1	1.17	0.385	2.08	0.157	0.485	3.22	1.22 (inactive)	0.432	0.129	0.285 (inactive)	0.266	0.0357 (inactive)	0.186 (inactive)	-0.966 (inactive)	-0.217 (inactive)	0.532 (inactive)	0.659 (inactive)	1.34 (inactive)	0.584	0.155
CCCC=C(CCC)[C@@H](NS(=O)(=O)CC12CCC(CC1=O)C2(C)C)c1ccc(C(=O)OC)cc1 (stereo not given in full)	-0.672	-0.316	-0.915	0.295	-1.06	-2	0.273 (inactive)	0.7	-1.46	0.252 (inactive)	0.602	0.484 (inactive)	0.16 (inactive)	-0.929 (inactive)	0.756 (inactive)	-0.721 (inactive)	0.0384 (inactive)	-0.572 (inactive)	-0.123	-0.102
COC(=O)[C@@]1(Cc2ccc(OC)cc2)[C@H]2c3cc(C(=O)N4CCCC4)n(CCc4c[nH]c5ccc(OC)cc45)c3C[C@H]2CN1C(=O)c1ccccc1	-1.19	-0.791	-0.636	-1.52	-3.62	-0.205	-1.04 (inactive)	-0.819	-1.86	-2.3 (inactive)	-1.23	1.26 (inactive)	-3.31 (inactive)	-0.112 (inactive)	1.54 (inactive)	0.708 (inactive)	-0.456 (inactive)	-0.0765 (inactive)	-3.35	0.123
COc1ccc([Si](C)(C)[C@@H]2[C@@H](CC(=O)N3CCC[C@H]3CO)O[C@]3(C(=O)N(Cc4cccc(N5C(=O)COc6ccccc65)c4)c4ccccc43)[C@H]2C)cc1	-0.97	0.441	-4.31	-2.96	-3.83	-1.81	-1.01 (inactive)	-0.975	-2	-2.13 (inactive)	-1.58	0.107 (inactive)	-3.43 (inactive)	-1.54 (inactive)	0.425 (inactive)	0.0195 (inactive)	0.719 (inactive)	0.374 (inactive)	-5.39	-0.102
COC(=O)C/C=C/C[C@]1(O)C(=O)N(C)c2ccccc21	1.59	0.349	1.39	0.672	-0.419	1.25	-0.694 (inactive)	-0.838	2.2	0.946 (inactive)	0.197	-1.81 (inactive)	0.913 (inactive)	-0.429 (inactive)	0.732 (inactive)	-2.6 (inactive)	2.38 (inactive)	0.875 (inactive)	0.547	-0.0861
O=C(NCCN1CCOCC1)[C@@H]1c2ccccc2C(=O)N(C2Cc3ccccc3C2)[C@H]1c1ccc(CO)cc1	2.31	1.58	2.01	0.578	1.35	4.03	0.894 (inactive)	-0.647	0.291	0.326 (inactive)	-0.174	-0.633 (inactive)	0.886 (inactive)	-1.79 (inactive)	0.404 (inactive)	-1.44 (inactive)	0.638 (inactive)	1.07 (inactive)	0.142	0.164
O[C@@H](Cc1ccccc1)[C@@H](/C=C/C1CC1)N(CC#Cc1ccccc1)Cc1ccccc1Br	-0.049	-0.667	-0.258	0.0144	-0.353	-1.79	-0.344 (inactive)	-0.44	-0.571	1.62 (inactive)	1.67	0.365 (inactive)	1.14 (inactive)	0.63 (inactive)	-0.59 (inactive)	1.43 (inactive)	-0.419 (inactive)	-0.232 (inactive)	2.14	0.339
